Source: the supplement of paper PMC8975748
Where a name gives a salt, the structure may show the parent alone. ± gives the standard deviation of the averaged measurements.

Legend:
[1] = system: Saccharomyces cerevisiae BY4741 SeMeCo community; assay: mean cell size (pixel area) (pixels); higher = larger cells; conditions: 10 µM; 24 h; SM minimal medium
In short: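 A four-plasmid fluorescent Saccharomyces cerevisiae BY4741 community was tested; each plasmid complements one auxotrophy and carries a fluorescent marker. An overnight preculture at OD600 = 1.0 was diluted to OD600 = 0.3, and 70 µl was added to 384-well plates acoustically predosed with drug (final 10 µM) in SM medium for 24 h. Cells were fixed with paraformaldehyde and imaged by automated confocal microscopy, with analysis in Harmony. Mean cell pixel area per well is averaged over 3 replicates. Same SeMeCo high-content imaging drug screen: Selleck FDA-approved drugs at 10 µM, 24 h in SM medium, 384-well plates, 3 replicates.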

[2] = system: Saccharomyces cerevisiae BY4741 SeMeCo community; assay: z-score of prototroph abundance vs DMSO median; higher = larger share of this subpopulation than in DMSO controls; conditions: 10 µM; 24 h; SM minimal medium; subpopulation (auxotrophy): Prototroph
In short: (§1)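 A community of Saccharomyces cerevisiae BY4741 was built from four plasmids that each restored one auxotrophy and encoded a distinct fluorescent protein. Pre-grown overnight to OD600 1.0 and diluted to 0.3, it was dispensed at 70 µl into 384-well plates acoustically predosed with library drugs for a final 10 µM, and grown 24 h in minimal SM medium. Cells were then paraformaldehyde-fixed and imaged by automated confocal microscopy. Thresholds and autofluorescence correction came from single-auxotroph fluorescent strains, and each subpopulation's abundance was scored as a z-score relative to the vehicle-well median.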

[3] = system: Saccharomyces cerevisiae BY4741 SeMeCo community; assay: z-score of subpopulation abundance vs DMSO median, subpopulation auxotrophic for M; higher = larger share of this subpopulation than in DMSO controls; conditions: 10 µM; 24 h; SM minimal medium; subpopulation (auxotrophy): M
In short: as §1

[4] = system: Saccharomyces cerevisiae BY4741 SeMeCo community; assay: z-score of subpopulation abundance vs DMSO median, subpopulation auxotrophic for L; higher = larger share of this subpopulation than in DMSO controls; conditions: 10 µM; 24 h; SM minimal medium; subpopulation (auxotrophy): L
In short: as §1

[5] = system: Saccharomyces cerevisiae BY4741 SeMeCo community; assay: z-score of subpopulation abundance vs DMSO median, subpopulation auxotrophic for U; higher = larger share of this subpopulation than in DMSO controls; conditions: 10 µM; 24 h; SM minimal medium; subpopulation (auxotrophy): U
In short: as §1

[6] = system: Saccharomyces cerevisiae BY4741 SeMeCo community; assay: z-score of subpopulation abundance vs DMSO median, subpopulation auxotrophic for H; higher = larger share of this subpopulation than in DMSO controls; conditions: 10 µM; 24 h; SM minimal medium; subpopulation (auxotrophy): H
In short: as §1

[7] = system: Saccharomyces cerevisiae BY4741 SeMeCo community; assay: z-score of subpopulation abundance vs DMSO median, subpopulation auxotrophic for LU; higher = larger share of this subpopulation than in DMSO controls; conditions: 10 µM; 24 h; SM minimal medium; subpopulation (auxotrophy): LU
In short: as §1

[8] = system: Saccharomyces cerevisiae BY4741 SeMeCo community; assay: z-score of subpopulation abundance vs DMSO median, subpopulation auxotrophic for LM; higher = larger share of this subpopulation than in DMSO controls; conditions: 10 µM; 24 h; SM minimal medium; subpopulation (auxotrophy): LM
In short: as §1

[9] = system: Saccharomyces cerevisiae BY4741 SeMeCo community; assay: z-score of subpopulation abundance vs DMSO median, subpopulation auxotrophic for HM; higher = larger share of this subpopulation than in DMSO controls; conditions: 10 µM; 24 h; SM minimal medium; subpopulation (auxotrophy): HM
In short: as §1

[10] = system: Saccharomyces cerevisiae BY4741 SeMeCo community; assay: z-score of subpopulation abundance vs DMSO median, subpopulation auxotrophic for UM; higher = larger share of this subpopulation than in DMSO controls; conditions: 10 µM; 24 h; SM minimal medium; subpopulation (auxotrophy): UM
In short: as §1

[11] = system: Saccharomyces cerevisiae BY4741 SeMeCo community; assay: z-score of subpopulation abundance vs DMSO median, subpopulation auxotrophic for HL; higher = larger share of this subpopulation than in DMSO controls; conditions: 10 µM; 24 h; SM minimal medium; subpopulation (auxotrophy): HL
In short: as §1

[12] = system: Saccharomyces cerevisiae BY4741 SeMeCo community; assay: z-score of subpopulation abundance vs DMSO median, subpopulation auxotrophic for HLU; higher = larger share of this subpopulation than in DMSO controls; conditions: 10 µM; 24 h; SM minimal medium; subpopulation (auxotrophy): HLU
In short: as §1

[13] = system: Saccharomyces cerevisiae BY4741 SeMeCo community; assay: z-score of subpopulation abundance vs DMSO median, subpopulation auxotrophic for HUM; higher = larger share of this subpopulation than in DMSO controls; conditions: 10 µM; 24 h; SM minimal medium; subpopulation (auxotrophy): HUM
In short: as §1

[14] = system: Saccharomyces cerevisiae BY4741 SeMeCo community; assay: z-score of subpopulation abundance vs DMSO median, subpopulation auxotrophic for LUM; higher = larger share of this subpopulation than in DMSO controls; conditions: 10 µM; 24 h; SM minimal medium; subpopulation (auxotrophy): LUM
In short: as §1

[15] = system: Saccharomyces cerevisiae BY4741 SeMeCo community; assay: z-score of subpopulation abundance vs DMSO median, subpopulation auxotrophic for HLUM; higher = larger share of this subpopulation than in DMSO controls; conditions: 10 µM; 24 h; SM minimal medium; subpopulation (auxotrophy): HLUM
In short: as §1

[16] = system: Saccharomyces cerevisiae BY4741 SeMeCo community; assay: z-score of subpopulation abundance vs DMSO median, subpopulation auxotrophic for HU; higher = larger share of this subpopulation than in DMSO controls; conditions: 10 µM; 24 h; SM minimal medium; subpopulation (auxotrophy): HU
In short: as §1

[17] = system: Saccharomyces cerevisiae BY4741 SeMeCo community; assay: z-score of subpopulation abundance vs DMSO median, subpopulation auxotrophic for HLM; higher = larger share of this subpopulation than in DMSO controls; conditions: 10 µM; 24 h; SM minimal medium; subpopulation (auxotrophy): HLM
In short: as §1

| Compound | mean cell size [1] | z-score of prototroph abundance [2] | z-score of subpopulation abundance [3] | z-score of subpopulation abundance [4] | z-score of subpopulation abundance [5] | z-score of subpopulation abundance [6] | z-score of subpopulation abundance [7] | z-score of subpopulation abundance [8] | z-score of subpopulation abundance [9] | z-score of subpopulation abundance [10] | z-score of subpopulation abundance [11] | z-score of subpopulation abundance [12] | z-score of subpopulation abundance [13] | z-score of subpopulation abundance [14] | z-score of subpopulation abundance [15] | z-score of subpopulation abundance [16] | z-score of subpopulation abundance [17] |
| --- | --- | --- | --- | --- | --- | --- | --- | --- | --- | --- | --- | --- | --- | --- | --- | --- | --- |
| CO[C@@]1(NC(=O)Cc2cccs2)C(=O)N2C(C(=O)O)=C(COC(N)=O)CS[C@@H]21 [Cefoxitin sodium] | 12.5 ± 0.3 | 1.38 | -0.16 | -1.28 | -0.18 | -0.25 | -0.8 | -1.09 | 0.04 | -0.63 | -0.41 | -1.19 | -1.19 | -0.95 | -0.41 |  |  |
| CN1CCN2c3ncccc3Cc3ccccc3C2C1 (centres undefined) [Mirtazapine] | 12.38 ± 0.12 | 0.24 | 0.18 | -0.64 | 0.29 | -0.51 | -0.59 | -0.11 | -0.07 | 0.24 | -0.38 | -0.45 | 1.07 |  | -0.87 | 0.29 |  |
| COc1ccc2c(c1)c(CC(=O)OCC(=O)O)c(C)n2C(=O)c1ccc(Cl)cc1 [Acemetacin] |  | -0.16 | 0.01 | -1.06 |  | 0.66 | 0.16 | -0.54 | 0.71 | 0.2 | 0.11 | -0.64 |  | -0.15 |  | 0.77 | -0.3 |
| NCC[C@H](O)C(=O)N[C@@H]1C[C@H](N)[C@@H](O[C@H]2O[C@H](CN)[C@@H](O)[C@H](O)[C@H]2O)[C@H](O)[C@H]1O[C@H]1O[C@H](CO)[C@@H](O)[C@H](N)[C@H]1O [Amikacin hydrate] | 12.16 ± 0.089 | 0.26 | -0.02 | 1.02 | -0.78 | -0.04 | -0.95 | 0.15 | -0.36 | -0.12 |  | -0.03 | -0.33 |  | 0.15 | -0.52 |  |
| Clc1ccccc1C(c1ccccc1)(c1ccccc1)n1ccnc1 [Clotrimazole] | 11.89 ± 0.097 | -9.07 | 4.9 | -2.83 | -0.04 | 6.9 | -0.93 | 1.9 | 6.05 | 18.8 | 3.58 | 3.78 | 7.76 | 5.41 | 9.79 | 6.35 |  |
| CC1(C)S[C@@H]2[C@H](NC(=O)[C@H](N)c3ccccc3)C(=O)N2[C@H]1C(=O)O [Ampicillin sodium] | 12.3 ± 0.15 | 0.8 | -0.4 | 0.09 |  |  | 0.12 | -0.28 | -0.71 | -0.31 | -0.73 | -0.42 | -0.12 | -0.14 | -0.67 | 0.1 |  |
| CCCc1nn(C)c2c(=O)[nH]c(-c3cc(S(=O)(=O)N4CCN(C)CC4)ccc3OCC)nc12 [Sildenafil Mesylate] |  |  | -0.91 | 0.21 |  | -0.01 | 0.91 |  | -0.05 | 0.21 | -0.5 | 0.05 | 1.55 | 0.38 | 0.08 | 1.74 |  |
| COc1cc(NC(C)CCCN)c2ncccc2c1 (centres undefined) [Primaquine Diphosphate] |  | 0.58 | 1.17 | -0.56 | -1.22 | 0.32 | -1.15 | 0.09 | 0.98 | -0.88 |  | -0.39 | -1.39 | -0.75 | -0.49 |  |  |
| C/C(=C\C(=O)OCCCCCCCCC(=O)O)C[C@@H]1OC[C@H](C[C@@H]2O[C@H]2[C@@H](C)[C@H](C)O)[C@@H](O)[C@H]1O [Mupirocin calcium] | 12.2 ± 0.29 | -0.73 | -0.19 | -0.72 |  | 0.77 | 0.56 |  | 0.83 | 1.73 |  | 0.12 | 1.29 | 0.39 | -0.25 | 1.13 |  |
| C#CCN[C@@H]1CCc2ccccc21 [Rasagiline] | 12.26 ± 0.11 | 0.01 | -0.39 |  | 0.2 |  | 0.78 | -0.61 | -0.4 | 0.58 |  | -0.13 | -0.36 | 0.07 | 0.12 | 0 | -0.17 |
| C[C@]12CC[C@@H]3c4ccc(O)cc4CC[C@H]3[C@@H]1CC[C@@H]2OC(=O)CCC1CCCC1 [Estradiol Cypionate] | 12.4 ± 0.13 | -0.3 | -0.43 | -0.23 | 0.71 | -0.04 | 0.17 | -0.12 | -0.34 | 0.45 | -0.29 | 0 | 1.22 | 0.29 |  | 0.6 |  |
| Cc1ccc2c(Cl)cc(Cl)c(O)c2n1 [Chlorquinaldol] | 14.5 ± 0.18 | -18.8 | 7.61 |  | -6.35 | 9.18 | -2.2 | 9.8 | 33.5 | -1.95 | 19.8 | 28.9 | 15.8 | 16.2 | 114 | 7.3 | 107 |
| O=C(O)c1cc(=O)c2c(OCC(O)COc3cccc4oc(C(=O)O)cc(=O)c34)cccc2o1 [Disodium Cromoglycate] |  | 0.23 | -0.6 | -1.19 | 0.66 | -0.75 | -0.38 |  | -0.13 | -0.22 | -1.3 | -0.29 | -0.62 | -0.55 | -0.81 | 0.68 |  |
| CCn1cc(C(=O)O)c(=O)c2cc(F)c(N3CCNCC3)nc21 [Enoxacin Sesquihydrate] | 12.2 ± 0.23 | -0.92 | 0.76 | -0.96 |  | -1.49 | 0.91 | 0 |  | 1.24 | -0.59 | -0.17 | 0.88 | 0.36 | -0.27 | 0.47 |  |
| C[C@@H](O)[C@H]1C(=O)N2C(C(=O)O)=C(SCCNC=N)C[C@H]12 [Imipenem] | 12.26 ± 0.071 | -0.79 | 0.92 | -1.04 | 0.59 | 0.19 | -0.16 | 0.19 |  | 1.18 |  | -0.62 | 0.59 | 0.35 | -0.14 | -0.46 |  |
| COCC1=C(C(=O)OC(C)OC(=O)OC(C)C)N2C(=O)[C@@H](NC(=O)/C(=N\OC)c3csc(N)n3)[C@H]2SC1 (some centres undefined) [Cefpodoxime proxetil] | 12.25 ± 0.089 | -0.89 | 0.5 | -0.07 |  | -0.09 | 0.31 | 0.62 |  | 0.01 | -0.24 | 0.57 | 0.76 |  | 0.35 |  |  |
